Measured values published in the supplement of paper PMC10849652.
About 7,900 targets were measured; listed, in parts, are those with a hit and a random draw of the rest. About 0.6% of all pairs of compound and target were hits.

Experiments:
Assay in all cases: log2 fold change, soluble protein after heating vs DMSO (PISA); higher = thermal stabilisation; K562 cells, 10 uM, 30 min; active = over 0.2 and 3.5 SD of the protein, either way, in both replicates (recomputed)
YAE1 = YAE1 (UniProt Q9NRH1)
Chain of YAE1 (Q9NRH1 whole entry, looked up): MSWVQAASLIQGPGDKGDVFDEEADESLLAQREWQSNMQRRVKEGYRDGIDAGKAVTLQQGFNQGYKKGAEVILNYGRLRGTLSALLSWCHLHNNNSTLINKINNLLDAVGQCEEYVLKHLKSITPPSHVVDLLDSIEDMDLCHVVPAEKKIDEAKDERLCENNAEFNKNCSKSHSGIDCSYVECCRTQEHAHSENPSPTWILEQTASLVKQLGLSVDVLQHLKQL
How it was run: (§1)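 Soluble protein was defined as the supernatant after 21,000xg for 90 min. It came from K562 cells at 2×10^6 cells/mL given 10 μM compound for 30 min, heated in aliquots for 3 min across 48°C-58°C, pooled, and extracted in PBS with 0.5% NP-40 at 4°C, and was quantified by TMTpro 16plex LC-MS/MS with equalised channel sums. Thermal stability against control samples, from duplicates, is reported as log2 fold change.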

YBX1 = YBX1 (UniProt P67809)
Chain of YBX1 (P67809 whole entry, looked up): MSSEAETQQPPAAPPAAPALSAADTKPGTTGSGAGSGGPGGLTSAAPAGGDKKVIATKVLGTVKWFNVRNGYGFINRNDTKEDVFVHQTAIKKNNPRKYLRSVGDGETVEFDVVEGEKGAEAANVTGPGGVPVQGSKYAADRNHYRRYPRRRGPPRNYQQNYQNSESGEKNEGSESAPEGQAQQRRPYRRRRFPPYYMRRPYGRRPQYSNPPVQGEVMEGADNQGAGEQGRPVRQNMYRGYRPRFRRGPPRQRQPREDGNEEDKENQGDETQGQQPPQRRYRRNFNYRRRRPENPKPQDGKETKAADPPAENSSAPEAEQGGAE
How it was run: as §1

YES1 = YES1 (UniProt P07947)
Chain of YES1 (P07947 whole entry, looked up): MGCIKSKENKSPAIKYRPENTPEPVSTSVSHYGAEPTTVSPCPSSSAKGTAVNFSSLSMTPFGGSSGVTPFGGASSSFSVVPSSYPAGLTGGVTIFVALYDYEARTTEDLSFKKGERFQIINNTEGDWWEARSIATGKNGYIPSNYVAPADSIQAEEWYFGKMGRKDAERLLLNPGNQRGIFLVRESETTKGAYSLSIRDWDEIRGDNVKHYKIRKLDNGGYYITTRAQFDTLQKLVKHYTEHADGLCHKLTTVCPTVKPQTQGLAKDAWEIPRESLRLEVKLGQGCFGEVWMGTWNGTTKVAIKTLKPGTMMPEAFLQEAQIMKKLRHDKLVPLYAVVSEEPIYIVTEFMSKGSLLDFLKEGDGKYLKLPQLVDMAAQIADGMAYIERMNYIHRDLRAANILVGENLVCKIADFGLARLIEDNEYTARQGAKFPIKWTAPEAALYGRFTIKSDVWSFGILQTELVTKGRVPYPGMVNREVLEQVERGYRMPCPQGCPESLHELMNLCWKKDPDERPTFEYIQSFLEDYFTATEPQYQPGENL
How it was run: as §1

YIPF4 = YIPF4 (UniProt Q9BSR8)
Chain of YIPF4 (Q9BSR8 whole entry, looked up): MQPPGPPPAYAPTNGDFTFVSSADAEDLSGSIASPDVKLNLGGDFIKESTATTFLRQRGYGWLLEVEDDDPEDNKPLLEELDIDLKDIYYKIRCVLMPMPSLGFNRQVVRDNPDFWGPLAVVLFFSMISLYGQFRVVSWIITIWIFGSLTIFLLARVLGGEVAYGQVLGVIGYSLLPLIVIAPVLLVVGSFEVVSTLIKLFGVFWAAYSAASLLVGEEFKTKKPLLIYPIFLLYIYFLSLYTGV
How it was run: as §1

YIPF5 isoform 3 = YIPF5 isoform 3 (UniProt Q969M3)
Chain of YIPF5 isoform 3 (Q969M3 whole entry, looked up, canonical isoform): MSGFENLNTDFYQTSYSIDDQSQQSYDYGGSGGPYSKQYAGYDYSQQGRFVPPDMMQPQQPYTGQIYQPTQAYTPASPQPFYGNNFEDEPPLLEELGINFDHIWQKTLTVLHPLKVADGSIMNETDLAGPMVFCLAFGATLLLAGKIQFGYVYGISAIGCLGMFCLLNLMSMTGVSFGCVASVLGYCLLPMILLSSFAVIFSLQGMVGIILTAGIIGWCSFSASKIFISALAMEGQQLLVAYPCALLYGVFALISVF
How it was run: as §1

YIPF6 = YIPF6 (UniProt Q96EC8)
Chain of YIPF6 (Q96EC8 whole entry, looked up): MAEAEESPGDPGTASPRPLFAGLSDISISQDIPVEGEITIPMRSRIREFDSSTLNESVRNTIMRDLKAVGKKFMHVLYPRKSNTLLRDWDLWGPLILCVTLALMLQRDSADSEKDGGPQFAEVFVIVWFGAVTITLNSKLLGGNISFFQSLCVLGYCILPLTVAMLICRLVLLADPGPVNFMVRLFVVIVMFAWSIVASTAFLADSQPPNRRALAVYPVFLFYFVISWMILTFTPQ
How it was run: as §1

YLPM1 = YLPM1 (UniProt P49750)
Chain of YLPM1 (P49750 whole entry, looked up): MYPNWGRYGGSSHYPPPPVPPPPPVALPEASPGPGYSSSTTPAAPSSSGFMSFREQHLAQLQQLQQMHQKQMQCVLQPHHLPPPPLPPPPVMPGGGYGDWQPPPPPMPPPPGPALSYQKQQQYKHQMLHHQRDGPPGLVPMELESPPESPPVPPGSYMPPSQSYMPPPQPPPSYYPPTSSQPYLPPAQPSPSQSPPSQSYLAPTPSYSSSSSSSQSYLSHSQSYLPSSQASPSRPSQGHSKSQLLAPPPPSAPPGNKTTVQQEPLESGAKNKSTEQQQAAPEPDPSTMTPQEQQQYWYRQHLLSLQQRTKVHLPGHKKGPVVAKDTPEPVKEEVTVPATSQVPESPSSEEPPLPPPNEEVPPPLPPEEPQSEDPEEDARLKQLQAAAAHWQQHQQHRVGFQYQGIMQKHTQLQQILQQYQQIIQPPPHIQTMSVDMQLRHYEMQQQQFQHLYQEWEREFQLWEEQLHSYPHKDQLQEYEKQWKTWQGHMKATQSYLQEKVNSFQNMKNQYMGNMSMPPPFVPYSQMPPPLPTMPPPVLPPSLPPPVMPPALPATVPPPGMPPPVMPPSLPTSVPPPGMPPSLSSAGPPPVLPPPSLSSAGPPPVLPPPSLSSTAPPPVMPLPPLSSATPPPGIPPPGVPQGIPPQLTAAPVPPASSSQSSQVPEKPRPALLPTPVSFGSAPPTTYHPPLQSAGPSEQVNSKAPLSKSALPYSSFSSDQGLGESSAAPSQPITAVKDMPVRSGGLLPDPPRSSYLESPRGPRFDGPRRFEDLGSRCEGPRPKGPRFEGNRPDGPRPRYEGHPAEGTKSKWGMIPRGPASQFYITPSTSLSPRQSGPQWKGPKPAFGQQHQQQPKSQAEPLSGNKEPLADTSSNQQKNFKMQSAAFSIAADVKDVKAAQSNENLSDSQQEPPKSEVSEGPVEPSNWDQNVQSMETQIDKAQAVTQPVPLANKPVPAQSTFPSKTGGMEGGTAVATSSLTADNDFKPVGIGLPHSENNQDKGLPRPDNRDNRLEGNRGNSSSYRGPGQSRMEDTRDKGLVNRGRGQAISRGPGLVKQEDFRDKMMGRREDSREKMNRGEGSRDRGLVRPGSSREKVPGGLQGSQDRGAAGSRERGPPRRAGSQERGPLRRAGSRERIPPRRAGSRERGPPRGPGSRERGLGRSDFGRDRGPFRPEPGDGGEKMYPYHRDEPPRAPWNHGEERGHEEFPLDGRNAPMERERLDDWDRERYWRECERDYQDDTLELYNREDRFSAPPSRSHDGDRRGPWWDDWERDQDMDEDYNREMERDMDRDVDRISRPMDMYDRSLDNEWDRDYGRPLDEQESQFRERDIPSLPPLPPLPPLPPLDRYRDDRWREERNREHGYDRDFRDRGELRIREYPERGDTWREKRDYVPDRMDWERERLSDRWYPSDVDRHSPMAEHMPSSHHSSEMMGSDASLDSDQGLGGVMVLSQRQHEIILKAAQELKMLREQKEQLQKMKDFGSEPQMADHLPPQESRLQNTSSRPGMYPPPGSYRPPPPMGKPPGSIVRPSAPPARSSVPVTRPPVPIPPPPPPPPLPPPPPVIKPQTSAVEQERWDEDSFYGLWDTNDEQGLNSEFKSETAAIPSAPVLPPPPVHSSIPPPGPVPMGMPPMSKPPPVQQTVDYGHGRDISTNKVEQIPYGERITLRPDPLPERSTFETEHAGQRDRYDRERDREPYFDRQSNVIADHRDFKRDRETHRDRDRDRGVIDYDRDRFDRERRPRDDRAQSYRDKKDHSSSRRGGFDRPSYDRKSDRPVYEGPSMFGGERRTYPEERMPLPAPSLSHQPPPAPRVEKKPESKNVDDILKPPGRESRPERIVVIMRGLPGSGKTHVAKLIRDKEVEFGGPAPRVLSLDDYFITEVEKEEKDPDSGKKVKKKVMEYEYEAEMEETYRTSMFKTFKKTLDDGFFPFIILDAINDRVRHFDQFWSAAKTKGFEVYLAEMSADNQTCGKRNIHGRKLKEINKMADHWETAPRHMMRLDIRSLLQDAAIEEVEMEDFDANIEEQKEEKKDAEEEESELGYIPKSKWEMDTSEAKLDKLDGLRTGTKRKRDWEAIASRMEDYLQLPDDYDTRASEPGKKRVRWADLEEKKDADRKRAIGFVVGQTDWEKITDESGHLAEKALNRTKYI
How it was run: as §1

YOD1 = YOD1 (UniProt Q5VVQ6)
Chain of YOD1 (Q5VVQ6 whole entry, looked up): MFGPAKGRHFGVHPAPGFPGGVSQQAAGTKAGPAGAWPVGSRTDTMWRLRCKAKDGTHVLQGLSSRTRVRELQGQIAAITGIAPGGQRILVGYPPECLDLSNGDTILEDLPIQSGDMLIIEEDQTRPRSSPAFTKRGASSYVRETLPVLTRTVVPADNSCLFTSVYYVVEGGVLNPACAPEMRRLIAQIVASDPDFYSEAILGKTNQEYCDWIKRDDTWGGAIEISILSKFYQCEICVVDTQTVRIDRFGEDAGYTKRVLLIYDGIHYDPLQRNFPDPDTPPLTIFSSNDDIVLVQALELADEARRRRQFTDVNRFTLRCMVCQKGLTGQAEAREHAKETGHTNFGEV
How it was run: as §1

YPEL5 = YPEL5 (UniProt P62699)
Chain of YPEL5 (P62699 whole entry, looked up): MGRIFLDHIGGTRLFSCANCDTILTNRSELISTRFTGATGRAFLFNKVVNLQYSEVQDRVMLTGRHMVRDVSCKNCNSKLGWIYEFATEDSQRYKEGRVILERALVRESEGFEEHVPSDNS
How it was run: as §1

Measured: log2 fold change

Cn1cc(-c2ccc3nnc(C(F)(F)c4ccc5ncccc5c4)n3n2)cn1
inactive: YAE1 0.043 | YBX1 -0.136 | YES1 0.008 | YIPF4 0.108 | YIPF5 isoform 3 0.12 | YIPF6 0.032 | YLPM1 0.031 | YOD1 0.057 | YPEL5 -0.071

FC(F)(F)c1ccc(/C=C/c2nc(COc3ccc(CCCCn4ccnn4)cc3)co2)cc1 [mubritinib]
inactive: YAE1 -0.062 | YBX1 -0.031 | YES1 -0.067 | YIPF4 0.024 | YIPF5 isoform 3 0.012 | YIPF6 0.036 | YLPM1 -0.038 | YOD1 0.108 | YPEL5 -0.202

Cc1cc(Nc2cc(CN3CCOCC3)c3nc(C)c(Cc4ccc(Cl)cc4F)n3n2)n[nH]1 [gandotinib]
inactive: YAE1 0.007 | YBX1 0.334 | YES1 -0.447 | YIPF4 -0.086 | YIPF5 isoform 3 -0.1 | YIPF6 -0.019 | YLPM1 -0.117 | YOD1 -0.149 | YPEL5 -0.095

CC1=C(C(=O)Nc2cc3cn[nH]c3cc2F)C(c2ccc(C(F)(F)F)cc2)CC(=O)N1 (stereo unspecified)
inactive: YAE1 -0.001 | YBX1 0.044 | YES1 -0.012 | YIPF4 -0.019 | YIPF5 isoform 3 -0.007 | YIPF6 0.055 | YLPM1 -0.01 | YOD1 0.023 | YPEL5 0.058

CC(C)C[C@@H](C=O)NC(=O)[C@H](CC(C)C)NC(=O)[C@H](CC(C)C)NC(=O)OCc1ccccc1
inactive: YAE1 0.007 | YBX1 0.083 | YES1 0.068 | YIPF4 -0.016 | YIPF5 isoform 3 -0.012 | YIPF6 0.02 | YLPM1 0.028 | YOD1 0.045 | YPEL5 0.05

CCn1cc(-c2ccnc3[nH]c(-c4cccc(CN(C)C)c4)cc23)c(-c2ccc(NC(=O)N(C)C)cc2)n1
inactive: YAE1 -0.015 | YBX1 0.249 | YES1 -0.241 | YIPF4 0.037 | YIPF5 isoform 3 0.06 | YIPF6 0.103 | YLPM1 -0.012 | YOD1 -0.101 | YPEL5 -0.072

O=C(CCCCCCNC(=O)c1cnc(N(c2ccccc2)c2ccccc2Cl)nc1)NO [citarinostat]
inactive: YAE1 0.04 | YBX1 -0.13 | YES1 0.008 | YIPF4 0.042 | YIPF5 isoform 3 0.023 | YIPF6 0.011 | YLPM1 0.099 | YOD1 0.067 | YPEL5 -0.077

CNc1nc(-c2ccc3c(N)n[nH]c3c2)cc(N2C[C@@H](C(=O)NC3CCCCC3)CC[C@H]2C)n1
inactive: YAE1 -0.092 | YBX1 0.044 | YES1 -0.037 | YIPF4 -0.082 | YIPF5 isoform 3 -0.115 | YIPF6 -0.039 | YLPM1 0.006 | YOD1 0.011 | YPEL5 -0.06

CC[C@H](C)n1cc(C)c2c(C(=O)NCc3c(C)cc(C)[nH]c3=O)cc(-c3ccc(N4CCNCC4)nc3)cc21
inactive: YAE1 0.02 | YBX1 -0.063 | YES1 0.112 | YIPF4 -0.016 | YIPF5 isoform 3 -0.041 | YIPF6 -0.039 | YLPM1 0.067 | YOD1 0.081 | YPEL5 0.109

CCCS(=O)(=O)Nc1ccc(F)c(C(=O)c2c[nH]c3ncc(-c4ccc(Cl)cc4)cc23)c1F [vemurafenib]
inactive: YAE1 0.019 | YBX1 -0.12 | YES1 -0.159 | YIPF4 0.03 | YIPF5 isoform 3 -0.021 | YIPF6 -0.15 | YLPM1 0.017 | YOD1 -0.001 | YPEL5 -0.068

CS(=O)(=O)c1ccc(-c2cnc(N)c(C(=O)Nc3ccccc3)n2)cc1
inactive: YAE1 0.011 | YBX1 -0.101 | YIPF4 0.013 | YIPF5 isoform 3 -0.093 | YIPF6 0.199 | YLPM1 -0.051 | YOD1 0.117 | YPEL5 0.152

Cn1cncc1[C@@](N)(c1ccc(Cl)cc1)c1ccc2c(c1)c(-c1cccc(Cl)c1)cc(=O)n2C [tipifarnib]
active: YIPF4 0.31
inactive: YAE1 -0.008 | YBX1 0.242 | YES1 -0.001 | YIPF5 isoform 3 -0.059 | YIPF6 -0.035 | YLPM1 -0.048 | YOD1 -0.048 | YPEL5 0.125

CCCc1cc(C)[nH]c(=O)c1CNC(=O)c1cc(-c2ccnc(N3CCN(C)CC3)c2)cc2c1cnn2C(C)C
inactive: YAE1 -0.083 | YBX1 0.055 | YES1 0.075 | YIPF4 -0.036 | YIPF5 isoform 3 -0.005 | YIPF6 -0.067 | YLPM1 0.083 | YOD1 -0.017 | YPEL5 0.014

C[C@@H]1COCCN1c1cc(C2(S(C)(=O)=O)CC2)nc(-c2cccc3[nH]ccc23)n1
inactive: YAE1 -0.039 | YBX1 -0.368 | YES1 -0.035 | YIPF4 0.095 | YIPF5 isoform 3 0.019 | YIPF6 0.076 | YLPM1 0.015 | YOD1 0.055 | YPEL5 -0.079

Cc1nc(Nc2ncc(C(=O)Nc3c(C)cccc3Cl)s2)cc(N2CCN(CCO)CC2)n1 [dasatinib]
inactive: YAE1 0.152 | YBX1 0.167 | YIPF4 0.021 | YIPF5 isoform 3 0.055 | YIPF6 0.256 | YLPM1 -0.062 | YOD1 -0.115 | YPEL5 -0.004
active: YES1 -0.737

CCN(CCCOc1ccc2c(Nc3cc(CC(=O)Nc4cccc(F)c4)[nH]n3)ncnc2c1)CCOP(=O)(O)O [barasertib]
inactive: YAE1 0.097 | YBX1 -0.127 | YES1 -0.006 | YIPF4 0.026 | YIPF5 isoform 3 -0.08 | YIPF6 -0.041 | YLPM1 0.03 | YOD1 0.051 | YPEL5 0.121

CC(C)(C)Cn1c(N)nc2ccc(-c3[nH]c(C(C)(C)C)nc3-c3ccc(F)cc3)nc21 [ralimetinib]
inactive: YAE1 0.023 | YBX1 0.082 | YES1 -0.09 | YIPF4 -0.099 | YIPF5 isoform 3 -0.292 | YIPF6 -0.045 | YLPM1 0.043 | YOD1 -0.001 | YPEL5 -0.111

C#Cc1cccc(Nc2ncnc3cc(OCCOC)c(OCCOC)cc23)c1 [erlotinib]
inactive: YAE1 0.055 | YBX1 -0.173 | YES1 -0.145 | YIPF4 0.004 | YIPF5 isoform 3 0.011 | YIPF6 -0.017 | YLPM1 0.084 | YOD1 0.064 | YPEL5 0.049

CON(C)C(=O)N1N=C(c2cc(F)ccc2F)S[C@@]1(CCCN)c1ccccc1 [filanesib]
inactive: YAE1 0.133 | YBX1 0.202 | YIPF4 0.077 | YIPF5 isoform 3 0.017 | YIPF6 -0.08 | YLPM1 0.083 | YOD1 -0.067 | YPEL5 0.413

Cc1ccc(NC(=O)c2cccc(C(C)(C)C#N)c2)cc1Nc1ccc2ncn(C)c(=O)c2c1
inactive: YAE1 0.056 | YBX1 0.041 | YIPF4 0.013 | YIPF5 isoform 3 0.042 | YIPF6 -0.131 | YLPM1 -0.095 | YOD1 0.067 | YPEL5 -0.131

C=CC(=O)N1CCC[C@@H](n2nc(-c3ccc(Oc4ccccc4)cc3)c3c(N)ncnc32)C1 [ibrutinib]
inactive: YAE1 -0.008 | YBX1 0.103 | YES1 0.188 | YIPF4 0.009 | YIPF5 isoform 3 -0.005 | YIPF6 -0.001 | YLPM1 -0.117 | YOD1 -0.016 | YPEL5 0.054

CCn1c(C(=O)N(C2CC2)C2CC2)cc2c3c(ncn3C)c(Nc3cc(C)n(C)n3)nc21
inactive: YAE1 -0.018 | YBX1 -0.016 | YES1 -0.243 | YIPF4 0 | YIPF5 isoform 3 -0.01 | YIPF6 0.022 | YLPM1 -0.077 | YOD1 -0.014 | YPEL5 0.027

CNC(=O)c1ccc(Nc2ncc(C(F)(F)F)c(NCc3nccnc3N(C)S(C)(=O)=O)n2)cc1 [defactinib]
inactive: YAE1 0.026 | YBX1 0.301 | YES1 -0.199 | YIPF4 -0.016 | YIPF5 isoform 3 -0.019 | YIPF6 -0.041 | YLPM1 -0.019 | YOD1 -0.103 | YPEL5 -0.073

O=C1NC(=O)/C(=C\c2ccc3nccnc3c2)S1
inactive: YAE1 -0.037 | YBX1 -0.009 | YES1 -0.09 | YIPF4 0.04 | YIPF5 isoform 3 0.009 | YIPF6 0.025 | YLPM1 0.046 | YOD1 0.129 | YPEL5 -0.002

Oc1cc(-c2nc(-c3ccccc3)[nH]c2-c2ccncc2)ccc1Cl
inactive: YAE1 -0.015 | YBX1 -0.053 | YES1 -0.112 | YIPF4 -0.054 | YIPF5 isoform 3 -0.05 | YIPF6 -0.041 | YLPM1 -0.024 | YOD1 -0.02 | YPEL5 0.213

NC(=O)c1ccc2nc(-c3ccc(Oc4ccc(Cl)cc4)cc3)[nH]c2c1
inactive: YAE1 0 | YBX1 -0.033 | YES1 0.049 | YIPF4 -0.039 | YIPF5 isoform 3 0.012 | YIPF6 0.005 | YLPM1 0.033 | YOD1 0.019 | YPEL5 -0.021
